High-throughput results: PubChem, National Center for Advancing Translational Sciences (NCATS)
The list is not random: actives were taken first. Their share in the collection is about 1.8%.
TrxR1 substrate: substrates of rat thioredoxin reductase 1; O89049; purified TrxR1 substrate turnover, NADPH consumption readout; Potency, µM (highest dose often 114 µM); 390,000 tested, 0.01% active; further: nearly all actives have a fitted effect of over 50% in size
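Rat TrxR1, dispensed at 90 nM, was prereduced with 400 uM NADPH (final) for 5 min at ~22 deg C, then incubated with compound 15 min before 400 uM selenite. A first-read NADPH fluorescence drop versus no-compound background flagged substrates.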
KAT2A inh: inhibitors of human GCN5L2 histone acetyltransferase. Q92830. GCN5L2 HAT assay, ThioGlo1 CoA-SH fluorescence. Potency, µM (titrated, usually from 58.9 µM), usual class: inhibitors. 390,000 tested, 0.21% active
Target sequence (Q92830 whole entry, looked up): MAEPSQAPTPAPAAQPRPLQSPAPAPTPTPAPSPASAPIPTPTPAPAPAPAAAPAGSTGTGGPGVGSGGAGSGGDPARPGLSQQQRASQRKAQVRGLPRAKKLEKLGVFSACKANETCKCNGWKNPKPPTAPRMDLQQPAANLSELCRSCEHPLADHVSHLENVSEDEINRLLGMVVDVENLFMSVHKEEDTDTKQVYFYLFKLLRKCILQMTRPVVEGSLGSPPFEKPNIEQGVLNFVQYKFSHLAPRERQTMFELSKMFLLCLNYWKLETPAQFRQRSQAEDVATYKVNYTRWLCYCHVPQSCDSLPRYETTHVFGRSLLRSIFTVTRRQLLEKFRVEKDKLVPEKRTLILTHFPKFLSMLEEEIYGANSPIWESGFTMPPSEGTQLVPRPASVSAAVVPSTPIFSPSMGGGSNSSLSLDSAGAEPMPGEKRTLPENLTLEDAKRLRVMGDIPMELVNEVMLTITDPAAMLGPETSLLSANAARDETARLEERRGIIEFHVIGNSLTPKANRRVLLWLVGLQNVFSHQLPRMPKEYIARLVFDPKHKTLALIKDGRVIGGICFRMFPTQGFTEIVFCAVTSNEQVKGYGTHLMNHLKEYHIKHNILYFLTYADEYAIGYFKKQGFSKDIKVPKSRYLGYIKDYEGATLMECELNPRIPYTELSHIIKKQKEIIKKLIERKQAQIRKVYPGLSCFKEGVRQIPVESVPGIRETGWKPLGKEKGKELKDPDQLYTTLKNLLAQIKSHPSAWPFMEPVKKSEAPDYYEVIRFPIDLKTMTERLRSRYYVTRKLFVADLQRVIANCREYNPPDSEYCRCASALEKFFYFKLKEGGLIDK
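Preincubate 20nM GCN5L2 with compound 15 min, RT → add 50uM ThioGlo1 + 75uM H3(1-25) + 70uM acetyl-CoA → read fluorescence 0 and 20 min. Primary qHTS; fluorescent artifacts likely.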
VDR inhibitor: inhibitors of human vitamin D receptor; Potency, µM, usual class: inhibitors; VDR-SRC2-3 peptide fluorescence polarization, 2 h; AID 504847; 400,000 tested, 0.93% active; P11473
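VDR–SRC2-3 interaction, FP format. Cmpds 23 nl via pintool, brief spin, 2 h ambient incubation.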
rTrxR1 inhibitor: blocks rat thioredoxin reductase 1; AID 588453; Potency, µM (highest dose often 114 µM), actives largely listed as inhibitors; O89049; 390,000 tested, 1% active; recombinant rTrxR1, NADPH fluorescence consumption, selenite substrate; further: nearly all actives have a fitted effect of over 65% in size
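Rat TrxR1 (90 nM in the dispensed reagent) was pre-reduced with 400 uM NADPH for 5 min at room temperature, then incubated with compound for 15 min. After 400 uM selenite was added, NADPH fluorescence (Ex 340/Em 450 nm) was followed for 8 min.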
Each line names hits and unclear results; the compound was inactive in the other large screens. The call rests on the fitted dose curve; in most records, active means well fitted curve in the direction sought with a large enough effect; inconclusive means small, poorly fitted or top-dose-only effect, or another doubt; inactive means no such curve, though single readings can be large; an effect the other way counts as inactive or inconclusive.

COc1ccccc1NC(=O)CCn1nc(-c2ccccc2)c2ccccc2c1=O	VDR inhibitor 56µM
CCOC(=O)c1sc(NC(=O)c2cc(-c3ccc(C)cc3)nc3ccccc23)c(C#N)c1C	VDR inhibitor 79µM, rTrxR1 inhibitor inconclusive
Cc1cc(Nc2c(C)n(C)n(-c3ccccc3)c2=O)n2c(nc3ccccc32)c1C#N	rTrxR1 inhibitor 35.5µM
O=C1CCCC2CCCCN12 (configuration not stated)	none (no result: TrxR1 substrate, rTrxR1 inhibitor)
CCOC(=O)c1sc(=S)n(-c2ccc(OC)cc2)c1C	none
COc1ccc(/C=C2\N=C(C)OC2=O)cc1OC	VDR inhibitor inconclusive, rTrxR1 inhibitor 40µM
CC[n+]1ccc(C[n+]2ccccc2)c2ccccc21	KAT2A inh 28µM, rTrxR1 inhibitor inconclusive
Cc1ccc2c(/C=C/c3ccc(N(C)C)cc3)c(C)cnc2c1	none (no result: KAT2A inh, VDR inhibitor)
CC(=O)Nc1ccc(NC(=O)c2c(C)nn(-c3ccccc3)c2-n2cccc2)cc1	none
COc1ccccc1-c1nn(CCC(=O)Nc2cccc(C(C)=O)c2)c2nc(C)cc(C)c12	none
C/C(=C\c1cccc(Br)c1)C(=O)c1c(C)cc(C)[nH]c1=O	none
O=C(c1ccco1)N1CCN(S(=O)(=O)c2ccc(Br)s2)CC1	rTrxR1 inhibitor 10µM
COc1ccc(NC(=O)CSc2ccc3c4c(cccc24)C(=O)c2ccccc2-3)cc1	KAT2A inh 22µM
COc1ccc(-c2nnn(CC(=O)N(CC(=O)NC3CCCC3)c3ccccc3)n2)cc1OC	VDR inhibitor 79µM
CC(=O)Nc1ccc(S(=O)(=O)NNc2ccc([N+](=O)[O-])cc2)cc1	VDR inhibitor 89µM
CC[C@H](C(=O)[C@H](C)[C@H](O)[C@H](C)CCc1ccc(C)c(O)c1C(=O)O)[C@H]1O[C@](CC)([C@@H]2CC[C@@](O)(CC)[C@H](C)O2)C[C@H]1C	VDR inhibitor inconclusive (no result: TrxR1 substrate, rTrxR1 inhibitor)
CCOCCCNC1=C(Cl)C(=O)c2ccccc2C1=O	VDR inhibitor inconclusive, rTrxR1 inhibitor 7.1µM
O=C(NC1CCCCC1)Oc1cc2oc(=O)sc2cc1Br	VDR inhibitor 45µM
O=C(O)/C=C/C(=O)Nc1ccc(C2(c3ccc(NC(=O)/C=C/C(=O)O)cc3)c3ccccc3-c3ccccc32)cc1	VDR inhibitor 25µM
COc1ccc(CN(C(=O)Nc2ccccc2)c2ccccn2)cc1OC	none
Nc1cccnc1Sc1cccc(Cl)c1	VDR inhibitor inconclusive, rTrxR1 inhibitor 10µM
O=C(CCNC(=O)c1ccccc1Cl)N/N=C\c1ccc(O)cc1	VDR inhibitor 22µM
CC(C)(C)C(=O)C(Cl)C(=O)Nc1ccccc1 (configuration not stated)	VDR inhibitor 20µM
C/C(=C\c1ccc(C)o1)C(=O)c1c(C)cc(C)[nH]c1=O	rTrxR1 inhibitor 50µM
O=C(O)c1cccc(NC2=C(N3CCOCC3)C(=O)c3ccccc3C2=O)c1	VDR inhibitor 71µM, rTrxR1 inhibitor inconclusive
O=C(O)CC(O)CC(O)/C=C/c1c(C2CC2)nc2ccccc2c1-c1ccc(F)cc1 (configuration not stated)	VDR inhibitor inconclusive (no result: TrxR1 substrate, rTrxR1 inhibitor)
CCc1ccc2[nH]c(=O)c(C3C(C#N)=C(N)Oc4c3ccc3cccnc43)cc2c1 (configuration not stated)	rTrxR1 inhibitor 45µM
CCc1ccc(CNC(=O)c2sc3ncnc(N(C)C4CCCCC4)c3c2C)cc1	none
CN(C)CCCCCCNc1nccc(N2CCN(C)CC2)n1	none (no result: KAT2A inh, VDR inhibitor)
CN(CC(=O)O)c1ccc(/C=C2\C=Cc3ccccc32)cc1	rTrxR1 inhibitor inconclusive (no result: KAT2A inh, VDR inhibitor)
CCCNC(=O)COC(=O)c1ccccc1C(=O)c1ccc(Cl)c([N+](=O)[O-])c1	rTrxR1 inhibitor 50µM
O=C(Cn1c(=O)n(-c2ccc(F)cc2)c(=O)c2sc3ccccc3c21)N1CCCC1	none
O=C(Nc1cccc2cccnc12)C(Cl)(Cl)Cl	rTrxR1 inhibitor 28µM (no result: KAT2A inh)
Cc1ccc(Sc2c(C(=O)NCc3ccccc3C)[nH]c3ccccc23)cc1	none
CCC(C)NC(=O)CS(=O)Cc1nc(-c2cccc(OC)c2)oc1C (configuration not stated)	VDR inhibitor inconclusive, rTrxR1 inhibitor 25µM
CCCc1c(C)c2cccc(C)c2[nH]c1=O	none
Cc1cccn2c(=O)c(/C=C(\C#N)C(=O)NC3CCS(=O)(=O)C3)c(N3CCC(C)CC3)nc12 (configuration not stated)	none
COc1ccc(Cn2c(C3CC3)nc3ccc(NC(C)=O)cc3c2=O)cc1	none
CCS(=O)(=O)c1nc(S(=O)(=O)c2ccc(C)cc2)c(NCc2ccccn2)s1	none
CSC1=C(C#N)C(c2ccccc2C)C(C#N)=C(N)N1 (configuration not stated)	rTrxR1 inhibitor 50µM
COc1cc(OC)c(NC(=O)c2nn(C)c3c2COc2ccccc2-3)cc1Cl	rTrxR1 inhibitor 15.8µM
[O-][n+]1ccccc1SSc1cccc[n+]1[O-]	KAT2A inh 14µM, VDR inhibitor 5.6µM (no result: TrxR1 substrate, rTrxR1 inhibitor)
NC(=O)c1ccsc1NC(=O)CCS(=O)(=O)c1ccc(Cl)cc1	rTrxR1 inhibitor 18µM
Cc1cc(Oc2nc3ccccn3c(=O)c2/C=C(\C#N)C(=O)NC2CCS(=O)(=O)C2)ccc1Cl (configuration not stated)	VDR inhibitor 32µM
COc1cc(N(C)C)c(OC)cc1C=C1C=CC=C1	rTrxR1 inhibitor inconclusive (no result: KAT2A inh, VDR inhibitor)
Cc1ccc(CN(Cc2cc3cc(C)ccc3[nH]c2=O)Cc2nnnn2Cc2ccccc2)cc1	none (no result: KAT2A inh)
CC(C)c1nnc(N2C(=O)c3oc4ccccc4c(=O)c3C2c2ccccc2F)s1 (configuration not stated)	none
CC1=NN(c2ccccc2)C(=O)/C1=C/c1cccc(C)c1	VDR inhibitor 50µM, rTrxR1 inhibitor inconclusive
COc1ccc(N2C(=O)CC(Sc3nnnn3-c3ccc(F)cc3)C2=O)cc1 (configuration not stated)	rTrxR1 inhibitor inconclusive
O=C(Nc1cccc(C(F)(F)F)c1)Nc1cc(Cl)ccc1C(=O)O	KAT2A inh 22µM, VDR inhibitor 50µM (no result: TrxR1 substrate, rTrxR1 inhibitor)
CCC1CCc2nc3sc(C(=O)Nc4cccc(C(F)(F)F)c4)c(N)c3cc2C1 (configuration not stated)	none
O=C(CCC1CCCN(C(=O)CC2=CCCCC2)C1)N1CCN(c2ccccn2)CC1 (configuration not stated)	VDR inhibitor 79.4µM
CC1(C)CC(=O)C=C(OC(=O)c2ccc(Cl)cc2)C1	rTrxR1 inhibitor 4.5µM
C/C(CCC1CC(C)OC1=O)=N/Nc1nc(-c2ccccc2)cs1 (configuration not stated)	VDR inhibitor 45µM
Cc1ccc(S(=O)(=O)n2c([N+](=O)[O-])cnc2C)c(C)c1C	VDR inhibitor 45µM
CC(=O)OCn1ncc(N2CCOCC2)c(Br)c1=O	none
O=Cc1ccc(I)cc1	none (no result: KAT2A inh, VDR inhibitor)
COc1ccc(OC)c(/C=C/C(=O)N2C(=O)c3cccc(N)c3C2=O)c1	none
